# From PubChem BioAssay AID430 (Sanford-Burnham Center for Chemical Genomics, 2006)
# In all, about 63,000 compounds went through this assay and about 1,100 (1.7%) were called active. The full list was thinned out, with actives kept by preference. Measured potencies and affinities stand elsewhere. A number with no mark means an inactive call. Rule as the data show it: active = cytotoxicity above about 50%; inactive = the rest.
# Assay: cytotoxicity in HPDE-C7 cells, cell-based, fluorescence, HTS (AID 430);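 also: cells exposed to compound for 48 hours before viability readout; 0% = vehicle and 100% = reference cytotoxic drug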
# Conditions: HPDE-C7 pancreatic duct cells viability, at 10 µM, active compounds read high
row,SMILES,cytotoxicity
1,O=C(NCc1ccc2c(c1)OCO2)c1nnc(Cc2ccc(Cl)cc2)o1,-0.3%
2,COCCNC(=O)c1ccccc1NC(=O)c1ccc(OC)c(OC)c1,-2.2%
3,Cc1ccc(C2CC(=O)Nc3cc4c(cc32)OCCO4)s1 (centres undefined),-4.6%
4,Nc1c(S(=O)(=O)c2ccccc2)c2nc3ccccc3nc2n1/N=C/c1ccco1,69% (active)
5,CCOc1ccc(NS(=O)(=O)c2ccc3c(c2)CCN3C(=O)CCC(=O)O)cc1,-5.5%
6,Cc1ccc(Cn2c(=N)c(C(=O)NCc3ccco3)cc3c(=O)n4ccccc4nc32)cc1,-10.8%
7,COc1cc(C(=O)Nc2ccc(NC(=O)c3ccco3)nc2)cc(OC)c1OC,-2.5%
8,Cc1cccc(-c2nnc(-c3ccccc3)o2)c1,-3.9%
9,CCC(C)(C)n1nnnc1C(c1cc2ccc(C)cc2[nH]c1=O)N(Cc1cccnc1)Cc1ccco1 (centres undefined),23.4%
10,COc1ccc(C(C)=O)cc1COC(=O)c1cc(C)oc1C,2.5%
11,CCOc1ccc(-c2n[nH]c(C)c2Oc2ccc(OC)cc2)c(O)c1,5.9%
12,C=CCn1c(NCCO)nc2sc3c(c2c1=O)CCC3,62.9% (active)
13,COC(=O)CS(=O)(=O)c1nnc([C@H](Cc2ccccc2)NC(=O)OC(C)(C)C)o1,-7.1%
14,N#CC1=C(N)C(C#N)(C#N)[C@H](c2ccncc2)[C@H]2CC3(CC=C12)OCCO3,-12.1%
15,Cc1cccc(Nc2ccccc2C(=O)O)c1C,3.8%
16,O=C(NC1CCCC1)c1cnc2n(c1=O)CCS2,-10.2%
17,Nc1nonc1-c1nc2ccccc2n1Cc1ccccc1,-38.3%
18,COc1ccc(Cn2nnnc2CN2CCOCC2)cc1,-5.5%
19,O=c1ccnc(S/C=C/c2ccccc2)[nH]1,-11.2%
20,O=C(Cn1ncc2c(=O)oc3ccccc3c21)N1CCc2ccccc2C1,-15.7%
21,CCc1c(C)sc(NC(=O)c2cccs2)c1C(=O)OC(C)C,58.9% (active)
22,COc1ccc(-c2nc(CN3CCC(C(=O)NC(C)C)CC3)c(C)o2)cc1OC,-10.9%
23,CCOC(=O)C1C(c2cccc(Cl)c2Cl)NC(=O)NC1(O)C(F)(F)F (centres undefined),-1.7%
24,C=CCc1cc(C)ccc1OCC(O)CN1CCN(c2ccccc2)CC1 (centres undefined),22.9%
25,COc1ccccc1N1CCN(C(=O)c2ccc3nc(-c4ccco4)c(-c4ccco4)nc3c2)CC1,8.9%

row,SMILES,cytotoxicity
1,CCSC1=C(C#N)C(c2cccs2)C(C(=O)OC)=C(C)N1 (centres undefined),13.4%
2,CCOC(=O)c1c(C)oc2c1c(C=NC1CCS(=O)(=O)C1)c(O)c1ccccc12 (centres undefined),28.9%
3,COc1ccc(F)cc1CN1CCN(c2cc(C)nc3c4c(C)cc(C)nc4nn23)CC1,9.9%
4,CSc1nc(N)nc(SCC(=O)c2ccc(C)cc2)c1C#N,3.8%
5,COc1ccc(CNC(=O)c2cc(-c3ccccc3OC)on2)cc1,-1.1%
6,O=C(CCc1ccccc1)Nc1ccncc1,0.1%
7,CCOC(=O)N1CCN(CC(=O)Nc2cc(OCC)ccc2OCC)CC1,-9.8%
8,CCn1c(C(O)c2ccccc2)nc2ccccc21 (centres undefined),-4.3%
9,CCCCN(C)S(=O)(=O)c1ccc(C(=O)Nc2nnc(CSC)o2)cc1,11.6%
10,CCOC(=O)C(C)Sc1nnc(Cn2c(=O)sc3ccccc32)n1-c1ccccc1 (centres undefined),18.4%
11,CC(=O)Nc1ccc(NS(=O)(=O)c2ccc(Cl)c(C(=O)O)c2)cc1,0.9%
12,Cc1ccc(NC(=O)c2ccco2)cc1NC(=O)CSc1nnc(-c2cccs2)n1C,-3.6%
13,CC(=O)Nc1ccc(S(=O)(=O)NCc2cn3c(C)csc3n2)cc1,10.5%
14,COc1ccc(C(=O)c2ccc(OC)c(OC)c2)cc1OC,-8.6%
15,OCCN1CCN(c2ncnc3c2sc2nc(N4CCOCC4)c4c(c23)CCC4)CC1,35.6%
16,COCc1nnc(NC(=O)c2ccc(S(=O)(=O)N3CCCCCC3)cc2)o1,3.2%
17,c1csc(-c2ccc3ccccc3n2)c1,9.1%
18,CS(=O)(=O)N1CCc2cc(C(=O)O)ccc21,-2.9%
19,COC(=O)c1c(N)sc(C(C)=O)c1C,-7.8%
20,CC1CC(=O)N(CC(=O)N2CCCC2)c2ccccc2S1 (centres undefined),-19.6%
21,CCN(CC)c1ccc2cc(-c3nc4ccccc4[nH]3)c(=O)oc2c1,30.8%
22,O=C(O)c1oc2ccc(Br)cc2c1-n1cccc1,57.8% (active)
23,COc1ccc(-c2coc3c(CN4CCCCC4)c(O)c(CN4CCCCC4)c(O)c3c2=O)cc1,53.1% (active)
24,COc1ccc(NC(=O)C2CCN(S(=O)(=O)c3cccc4cccnc34)CC2)cc1,-6.3%
25,O=C(CCNS(=O)(=O)c1cccs1)NCc1ccco1,-2.8%

row,SMILES,cytotoxicity
1,CCOC(=O)c1[nH]c2ccc(Br)cc2c1NC(=O)CCN1CCCCC1,0.6%
2,Cc1ccc(CS(=O)(=O)Cc2ccc(C(=O)NCc3ccco3)o2)cc1,-21%
3,O=C(CCCCCN1C(=O)CCC1=O)Nc1ncn[nH]1,-2.1%
4,C=CCn1c(NC(=O)c2ccccc2Cl)c(C#N)c2nc3ccccc3nc21,17.3%
5,CCOC(=O)C1CCN(C(=O)c2ccc(SC)cc2OC)CC1,-4.9%
6,COc1ccccc1Nc1nc2ccccc2n1C,-9%
7,COc1ccc(OC)c(NS(=O)(=O)c2ccc3c(c2)CCC(=O)N3)c1,3.3%
8,Cc1ccc2c(c1)nnn2C1CCN(C(=O)C2CCCCC2)CC1,-12.5%
9,O=C(O)c1[nH]c2ccc(Cl)cc2c1CC(=O)N1CCN(c2ccccc2)CC1,5.3%
10,COc1cc(C(=O)N2CCN(c3cc(Cl)ccc3Cl)CC2)cc(OC)c1OC,64.3% (active)
11,O=C1c2ccccc2CCC1C(O)c1ccccn1 (centres undefined),-15%
12,CCOC(=O)c1ccc(NC(=O)Cn2nnc3ccccc32)cc1,3.7%
13,C=CCN1C(=O)c2ccccc2Sc2ccc(C(=O)N3CCN(C)CC3)cc21,-17.1%
14,Cc1cc(-c2ccccc2C(=O)O)on1,-13.2%
15,CCn1cnc2scc(-c3ccccc3)c2c1=O,-9.7%
16,CCOCC(=O)Nc1cccc(NC(C)=O)c1,-3.5%
17,COc1ccc(S(=O)(=O)N(C)CC(=O)N2CCCCCC2)cc1OC,-2.9%
18,Cc1ccc(S(=O)(=O)c2c(N)n(/N=C/c3ccco3)c3nc4ccccc4nc23)cc1C,11.7%
19,CCOc1ccc2nc(C)cc(C(=O)O)c2c1,33.6%
20,COc1ccc(NC(=O)Cn2cnc3c(cnn3-c3ccc(C)c(C)c3)c2=O)c(OC)c1,-1.2%
21,O=C(Nc1ccccc1N1CCN(C(=O)c2ccccc2)CC1)c1cc2ccccc2o1,-8.3%
22,CN(C)c1ccc(-c2nn3c(-c4ccccc4Cl)nnc3s2)cc1,63.8% (active)
23,O=C1c2ccccc2-c2ncnc3cccc1c23,0.7%
24,CCOC(=O)C(C)Oc1cccc2c(=O)n(CC(=O)NCc3ccco3)ccc12 (centres undefined),65.7% (active)
25,COc1ccc(NC2=NC3(CCCCC3)N=C(N)N2)cc1,4.1%

row,SMILES,cytotoxicity
1,COc1ccc(-c2nnc(-c3ccc(N)cc3)o2)cc1,2.5%
2,CCCCNC(=O)CS(=O)Cc1nc(-c2cccc(C)c2)oc1C (centres undefined),0.4%
3,COc1cc(Br)cc(CN2CCN(C=O)CC2)c1O,-1.6%
4,Cc1cc(C(=O)CSc2nnc(-c3ccccc3)n2C)c(C)n1C,5.7%
5,Cn1c(=O)c2c(-c3ccccc3)n(CCCN3CCOCC3)cc2n(C)c1=O,-14%
6,COc1cccc(Oc2cncnc2-c2ccc(OC)cc2O)c1,20.3%
7,N#C/C(=C\c1ccco1)Sc1nc2ccccc2s1,54.9% (active)
8,C=C(C)COc1ccc(-c2n[nH]c(C)c2Oc2ccccc2OC)c(O)c1,61.3% (active)
9,O=C(NCC1CCCO1)c1sc(=S)n2c1[nH]c(=O)c1ccc(C(=O)N3CCCCC3)cc12 (centres undefined),-5.8%
10,CCOc1cccc2c1OC1(C)CC2NC(=O)N1c1cccc(F)c1 (centres undefined),-12.1%
11,C=CCn1c(SCn2nnc3ccccc3c2=O)nnc1-c1ccc(F)cc1,-0.2%
12,CCCCOc1ccc(C(=O)Nc2ccncc2)cc1,7.8%
13,CC(=O)CCc1c(C)[nH]c2ccccc2c1=O,-19.6%
14,O=C(O)CCC(=O)N1CCc2cc(S(=O)(=O)N3CCN(c4ccc(F)cc4)CC3)ccc21,3.1%
15,O=C(Nc1c2c(nn1-c1ccc(F)cc1)CSC2)c1ccc(S(=O)(=O)N2CCOCC2)cc1,-9.4%
16,CCN(c1ccccc1)c1cc(C)nc2nc(C)nn12,-20.9%
17,O=c1c2ccccc2nc(-c2ccccc2)n1CCCn1ccnc1,-10.6%
18,O=C1CC(C(F)(F)C(F)(F)C(F)(F)C(F)F)=Nc2ccccc2N1,-21.9%
19,O=S(=O)(/C=C/c1ccccc1)n1cnc2ccccc21,22.4%
20,O=C(CC(SCc1ccco1)c1ccc(O)cc1)c1cccs1 (centres undefined),54.4% (active)
21,COc1ccc(OC)c(Nc2cc(C)nc3ccccc23)c1,-3.8%
22,CCOc1ccc(-c2cc(C(=O)N3CCN(C)CC3)c3ccccc3n2)cc1,-8.5%
23,COc1cccc(N2CC(O)=C(c3nc4ccccc4c(=O)[nH]3)C2=N)c1,54.2% (active)
24,O=C(Nc1ccc(-c2nc3ccccc3o2)cc1)c1ccc2c(c1)OCO2,2%
